Laboratory results published in PubChem BioAssay (NCATS).
Several values for one entry are separate records, joined by “and”; a condition that tells them apart may be missing. Equal entries are not always repeated. Results filed as inconclusive are left out. Where a call stands in place of a potency, no number is given. A structure can be active in one record and inactive in another. Activity calls are given as the source filed them. Unless noted, calls follow the shape of the dose curve; as a rule, active = well fitted curve in the direction sought with a large enough effect; inconclusive = small, poorly fitted or top-dose-only effect, or another doubt; inactive = no such curve, though single readings can be large; an effect the other way counts as inactive or inconclusive.

Assays:
[1] = molecular target: Catechol O-methyltransferase (Homo sapiens) (UniProt P21964); assay: Confirmatory Screen for Target Class Profiling of Small Molecule Inhibitors of Methyltransferases (AID 1745852; calls by dose curve; also: potency is read from the fitted curve at half-maximal effect); conditions: MTase-Glo luminescence, SAH detection, recombinant enzyme, stronger effect = lower value; measured here: COMT max response unless noted
[2] = molecular target: Guanidinoacetate N-methyltransferase (Homo sapiens) (UniProt Q14353); assay: as above; conditions: MTase-Glo luminescence, SAH detection, recombinant enzyme; activity change, negative = inhibition: at 57.3 µM (top of the series)
[3] = molecular target: Nicotinamide N-methyltransferase (Homo sapiens) (UniProt P40261); assay: as above; conditions: MTase-Glo luminescence, SAH detection, recombinant enzyme, stronger effect = lower value; measured here: NNMT max response unless noted
[4] = molecular target: Phenylethanolamine N-methyltransferase (Homo sapiens) (UniProt P11086); assay: as above; conditions: MTase-Glo luminescence, SAH detection, recombinant enzyme, stronger effect = lower value; measured here: PNMT max response unless noted
[5] = NCATS anti-infectives library activity on the primary C. elegans qHTS viability assay (AID 1745855; calls by dose curve)
Method in brief: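 Viability read-out is GFP fluorescence of PE254-GFP-FLuc C. elegans, measured by laser cytometry (488 nm) at day 0, 3 and 7. Ten L1 worms per well were incubated 7 days at 21 °C with compounds and bacterial capsules in S medium.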

[6] = Viability counterscreen for antagonist of constitutive androstane receptor (CAR) against the NCATS DSHEA and TCM libraries (AID 1794837);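 also: compound exposure lasted 24 h before viability reading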
Method in brief: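 Cells: HepG2 line carrying CYP2B6 reporter and hCAR, seeded and attached 5 h. Then pin-transferred test substances plus agonist CITCO at 48 uM final; 24 h incubation; fluorogenic viability reagent, 1 h.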

[7] = Viability counterscreen for agonist of constitutive androstane receptor (CAR) against the NCATS DSHEA and TCM libraries (AID 1794838);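 also: HepG2 cells with CYP2B6 reporter and hCAR plus 0.75 µM PK11195 antagonist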
Method in brief: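 Cell health was measured as CellTiter-Fluor signal in HepG2-CYP2B6-hCAR cells treated for 24 h with substances alongside the hCAR antagonist PK11195 (0.75 uM final).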

[8] = molecular target: Nuclear receptor subfamily 1 group I member 3 (Homo sapiens) (UniProt Q14994); assay: Primary qHTS for agonist of constitutive androstane receptor (CAR) against the NCATS DSHEA and TCM libraries (AID 1794839);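 also: HepG2 cells expressing human CAR with a CYP2B6 reporter plus PK11195 antagonist; luciferase reporter luminescence read with ONE-Glo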
Method in brief: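 qHTS, agonist mode: HepG2-CYP2B6-hCAR, 2,500 cells/well, 5 h attach; cpds + PK11195 0.75 µM final; 24 h, 37 °C, 5% CO2. Readouts: CellTiter-Fluor (405/540 nm), then ONE-Glo luminescence.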

[9] = HepG2 viability counterscreen (readout 2: ATP content) against the NCATS DSHEA and TCM libraries (AID 1794840)
Method in brief: (§1)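 Same wells read twice: first fluorescence from cleaved GF-AFC substrate (25 uM final, 30 min, 37C) for live-cell protease, then CellTiter-Glo luminescence after 30 min at room temperature for ATP. HepG2 cells were exposed ~24 h to substances.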

[10] = HepG2 viability counterscreen (readout 1: protease activity) against the NCATS DSHEA and TCM libraries (AID 1794841);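 also: cells exposed to compounds for about 24 h before the protease read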
Method in brief: as §1

[11] = Primary qHTS for inhibitors of nuclear receptor binding SET domain protein 2 (NSD2) in an isogenic RCH-ACV NSD2 p.E1099K mutant (9B) (AID 1645876); also: nearly all actives have a fitted effect of over 70% in size; also: potency is read from the fitted curve at half-maximal effect
[12] = Primary qHTS for inhibitors of nuclear receptor binding SET domain protein 2 (NSD2) in an RCH-ACV wild type WT cells (2C) (AID 1645877); also: nearly all actives have a fitted effect of over 70% in size; also: potency is read from the fitted curve at half-maximal effect

Sequence of Catechol O-methyltransferase (Homo sapiens) (P21964 whole entry, looked up): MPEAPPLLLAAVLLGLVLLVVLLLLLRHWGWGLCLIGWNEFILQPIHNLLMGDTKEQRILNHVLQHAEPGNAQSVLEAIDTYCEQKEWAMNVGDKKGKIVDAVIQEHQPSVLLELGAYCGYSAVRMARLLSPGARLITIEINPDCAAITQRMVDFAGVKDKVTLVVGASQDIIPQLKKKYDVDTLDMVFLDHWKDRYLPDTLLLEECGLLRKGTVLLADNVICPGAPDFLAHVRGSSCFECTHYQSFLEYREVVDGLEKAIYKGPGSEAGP
Sequence of Nicotinamide N-methyltransferase (Homo sapiens) (P40261 whole entry, looked up): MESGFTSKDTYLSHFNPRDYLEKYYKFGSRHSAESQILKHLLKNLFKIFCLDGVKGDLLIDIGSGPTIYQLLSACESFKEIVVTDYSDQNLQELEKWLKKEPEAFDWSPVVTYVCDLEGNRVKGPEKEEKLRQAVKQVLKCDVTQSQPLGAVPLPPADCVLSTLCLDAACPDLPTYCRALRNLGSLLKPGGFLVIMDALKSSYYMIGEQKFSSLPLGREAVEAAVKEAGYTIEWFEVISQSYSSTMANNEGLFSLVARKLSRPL
Sequence of Nuclear receptor subfamily 1 group I member 3 (Homo sapiens) (Q14994 whole entry, looked up): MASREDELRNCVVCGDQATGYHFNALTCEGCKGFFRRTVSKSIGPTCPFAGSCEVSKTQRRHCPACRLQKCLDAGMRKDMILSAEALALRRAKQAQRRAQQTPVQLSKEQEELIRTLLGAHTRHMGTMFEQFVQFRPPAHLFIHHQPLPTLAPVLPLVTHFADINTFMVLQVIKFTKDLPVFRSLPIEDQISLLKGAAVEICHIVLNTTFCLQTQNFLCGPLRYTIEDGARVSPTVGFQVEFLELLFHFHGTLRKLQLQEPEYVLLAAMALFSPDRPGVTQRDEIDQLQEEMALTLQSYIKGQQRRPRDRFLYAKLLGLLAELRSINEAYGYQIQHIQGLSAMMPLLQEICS
Sequence of Phenylethanolamine N-methyltransferase (Homo sapiens) (P11086 whole entry, looked up): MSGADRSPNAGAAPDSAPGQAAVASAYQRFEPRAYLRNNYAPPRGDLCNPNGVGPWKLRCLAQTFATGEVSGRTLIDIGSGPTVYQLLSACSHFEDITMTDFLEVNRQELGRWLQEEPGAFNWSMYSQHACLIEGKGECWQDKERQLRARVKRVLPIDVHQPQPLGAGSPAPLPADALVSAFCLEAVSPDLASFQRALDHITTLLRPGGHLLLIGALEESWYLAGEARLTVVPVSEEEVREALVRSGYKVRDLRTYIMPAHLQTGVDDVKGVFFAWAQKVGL

With `COc1cc(Nc2c(C#N)cnc3cc(OCCCN4CCN(C)CC4)c(OC)cc23)c(Cl)cc1Cl` the activity [1] was -94.4%, the Potency [2] was 12.1 µM (active) and the activity [3] was -86.9%. It also gave an activity [4] of -96.9%.

In the case of `S=c1nc[nH]c2nc[nH]c12`, the Potency [5] is reported as “inactive”.

With `Cc1cc(O)c2c(c1)C(=O)c1cc(O)cc(O)c1C2=O` the outcome [6] was “inactive”, the outcome [7] was “inactive” and the outcome [8] was “inactive”. For the same molecule, the outcome [9] was “inactive” and the outcome [10] was “inactive”.

For `NC(=NCc1ccccc1)NC(=O)c1nc(Cl)c(N)nc1N`, the Potency [11] was 13.2 µM (active) and the Potency [12] was 13.2 µM (active).

With `Nc1nc(Cl)nc2c1ncn2[C@H]1C[C@H](O)[C@@H](CO)O1` the Potency [11] was 0.0468 µM (active) and the Potency [12] was 0.0417 µM (active).

In the case of `C=C(c1ccc(C(=O)O)cc1)c1cc2c(cc1C)C(C)(C)CCC2(C)C`, the Potency [11] is reported as “inactive” and the Potency [12] is reported as “inactive”.

For `CN(C)c1ccc(O)c2c1C[C@H]1C[C@H]3[C@H](N(C)C)C(=O)C(C(N)=O)=C(O)[C@@]3(O)C(=O)C1=C2O`, the Potency [11] was “inactive” and the Potency [12] was “inactive”.

In the case of `Nc1ncn([C@H]2C[C@H](O)[C@@H](CO)O2)c(=O)n1`, the Potency [11] is reported as 266 nM (active) and 742 nM (active) and the Potency [12] is reported as 133 nM (active) and 1.18 µM (active).

In the case of `Cc1cc2cc3c(C)cc(=O)oc3c(C)c2o1`, the Potency [11] is reported as “inactive” and the Potency [12] is reported as “inactive”.

With `COc1cc(OC)c(C(=O)CCCN2CCCC2)c(OC)c1` the Potency [11] was “inactive” and the Potency [12] was “inactive”.

In the case of `CCCCC(CC)COC(=O)C(C#N)=C(c1ccccc1)c1ccccc1` (stereo not given), the Potency [11] is reported as 21.1 µM (active) and inactive and the Potency [12] is reported as “inactive”.

In the case of `COCCCN1CCC(NC(=O)c2cc(Cl)c(N)c3c2OCC3)CC1`, the Potency [11] is reported as “inactive” and the Potency [12] is reported as “inactive”.

In the case of `Clc1ccc2c(N3CCN(CCCN4CCN(c5ccnc6cc(Cl)ccc56)CC4)CC3)ccnc2c1`, the Potency [11] is reported as “inactive” and the Potency [12] is reported as “inactive”.
